Experimental findings from PubChem BioAssay AID1851 (National Center for Advancing Translational Sciences (NCATS), 2009) are described below.

Molecules are shown by their SMILES. Several values for one entry are separate records, joined by “and”; a condition that tells them apart may be missing. Equal values may be shown once. In all, about 16,000 compounds went through this assay and about 5,700 (36%) were called active. Another 24% or so got no clear call; they are omitted. The list shows a part of the results. Values without a mark were called inactive. The call rests on the fitted dose curve; in most records, active means well fitted curve in the direction sought with a large enough effect; inconclusive means small, poorly fitted or top-dose-only effect, or effect the other way; inactive means no such curve, though single readings can be large or run the other way.
On the % scale 0 is the no-effect control and ±100 the full control effect.

In the assay the target is Cytochrome P450 1A2 (Homo sapiens) (UniProt P05177). The assay can be described thus: Cytochrome panel assay with activity outcomes. To be noted: recombinant CYP, pro-luciferin dealkylation, luminescence, p450-cyp1a2; series mostly up to 57.1 µM.
Cytochrome P450 1A2 (Homo sapiens), sequence (P05177 whole entry, looked up): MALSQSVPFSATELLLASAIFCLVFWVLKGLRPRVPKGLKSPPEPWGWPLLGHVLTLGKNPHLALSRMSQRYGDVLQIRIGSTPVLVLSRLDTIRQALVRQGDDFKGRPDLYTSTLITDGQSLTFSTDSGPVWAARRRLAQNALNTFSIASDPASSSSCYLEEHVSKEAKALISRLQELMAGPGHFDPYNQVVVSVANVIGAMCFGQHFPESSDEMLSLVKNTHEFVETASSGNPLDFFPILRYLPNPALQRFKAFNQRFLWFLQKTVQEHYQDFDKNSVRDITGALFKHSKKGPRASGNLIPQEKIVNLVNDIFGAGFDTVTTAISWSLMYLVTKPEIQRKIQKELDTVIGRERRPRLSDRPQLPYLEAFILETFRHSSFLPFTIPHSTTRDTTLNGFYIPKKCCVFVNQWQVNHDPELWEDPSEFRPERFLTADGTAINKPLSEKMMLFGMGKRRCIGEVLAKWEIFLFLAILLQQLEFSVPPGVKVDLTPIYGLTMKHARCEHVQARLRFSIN
Regarding `Cc1cccc(OCCCC(=O)Nc2ccccc2C(F)(F)F)c1`, the half-maximal activity concentration (AC50) was 11.2 µM (active). For `COc1ccc(CNC(=O)Nc2cccs2)cc1OC`, the AC50 is 12.6 µM (active).

As to `NC1=NC2(CCCCC2)N=C(Nc2ccc(F)cc2F)N1`, the AC50 entry was “inactive”. The same measure, in the same setting: the result for `O=C(c1csnn1)N1CCC2(CC1)CN(c1ccccn1)C2` reads “inactive”; that for `O=S(=O)(NCc1cc(-c2ccccc2Cl)no1)c1ccccc1`, 7.08 µM (active).

Take `Cn1c(=O)c2c(n(Cc3ccccc3)c1=O)NC(=O)C2CC(=O)NCc1cccc(Cl)c1` (stereo not drawn): the AC50 result was “inactive”. For `Cc1ccc(C)c(/C(=N\N=C(N)N)C2CC2)c1`, the activity, negative = inhibition was 1.09% [at 2.29 µM]. Take `COC(=O)c1c(C)[nH]c(C)c1C(=O)c1ccccc1Cc1ccccc1`: the AC50 is 0.251 µM (active). Take `O=c1cc(N2CCN(c3cccc(Cl)c3)CC2)[nH]c(=O)n1C1CCCCC1`: the AC50 entry was “inactive”.

With `O=C(O)/C=C\C(=O)Nc1ncn[nH]1`, the activity, negative = inhibition is -8.55% [at 11.4 µM]. With `COc1ccc(NC(=O)N2CC3(CCN(C(=O)c4c(C)noc4C)CC3)C2)cc1`, the AC50 result was “inactive”. On to `CCOC(=O)CC1C(=O)NCCN1S(=O)(=O)c1ccccc1Cl` (stereo not drawn), for which the AC50 entry was “inactive”.

`COc1ccc(NC(=O)C2(c3ccc(NC(=O)c4ccc(C)cc4)cc3)CCCC2)cc1`: the AC50 result is “inactive”. The same measure, in the same setting: the result for `O=C(O)CNC(=O)[C@@H](CS)Cc1ccccc1` reads “inactive”; that for `CCNCc1cc(OCC)c(OCC(=O)NCCc2ccccc2)cc1Cl`, 1.78 µM (active); that for `Clc1ccc(-c2ccnc(Oc3cc(Cl)ccc3Cl)n2)cc1`, 0.447 µM (active). For the compound `CN(C)CCNc1nc2c(c(=O)n(C)c(=O)n2C)n1C`, the activity, negative = inhibition was -7.73% [at 11.4 µM]. In the case of `Cc1ccc2ncc([N+](=O)[O-])n2c1`, the AC50 is 6.31 µM (active). On the same count and under the same terms, the result for `CCc1ccc(-c2cc(C(F)(F)F)n3nc(C(=O)Nc4cnn(Cc5ccccc5C)c4)cc3n2)s1` reads “inactive”; that for `O=C(c1ccncc1)N1CCC2(CC1)CN(c1cccc(-c3ccccc3)c1)C2`, 15.8 µM (active). Same read-out and setting: the result for `Cn1ncc2c(Nc3cccc(C(=O)O)c3)ncnc21` reads “inactive”. On to `CCCCNC(=O)NS(=O)(=O)c1ccc(C)cc1`, for which the activity, negative = inhibition is -9.95% [at 25.6 µM].

Consider `O=C(NNC(=O)c1ccccc1O)c1ccc(Cl)cc1`, for which the AC50 entry is “inactive”. Regarding `COc1ccc(Cc2n[nH]c(=O)c3ccccc23)cc1OC`, the AC50 result is “inactive”. As to `CN(C(=O)c1ccncc1)c1ccccc1`, the activity, negative = inhibition was -13.8% [at 11.4 µM].

As for `CN(Cc1ccco1)c1cc(-c2cccc(C#N)c2)ncn1`, the AC50 is 0.794 µM (active).

With `COc1ccccc1CN1CCCC2(CCN(S(C)(=O)=O)CC2)C1`, the AC50 result was “inactive”. On the same count and under the same terms, the result for `O=[N+]([O-])c1ccc(Cl)c(/C=N/N2CCN(Cc3ccccc3)CC2)c1` reads 2.51 µM (active); that for `COc1ccc(-c2nc3cnc(Nc4cccc(OC)c4)nc3n(Cc3cccs3)c2=O)cc1`, “inactive”. On to `Cn1cccc1C(=O)N1CCC2(CC1)CN(c1ccccn1)C2`, for which the AC50 result was “inactive”. As for `COc1ccc(OC)c(C2CC(=O)C3=C(C2)NC(=O)CC3c2ccc(O)c(OC)c2)c1` (stereo not drawn), the AC50 entry was “inactive”. In the case of `COC(=O)N[C@H](c1ccccc1)[C@@]1(C)C[C@@H]1[C@@H](C)C(=O)Nc1ccc2ccccc2c1`, the AC50 was 12.6 µM (active). As to `O[C@H](C[C@@H]1CCCCN1)c1ccc2c(c1)oc1ccccc12`, the activity, negative = inhibition is -10.4% [at 2.29 µM]. With `NCCNC(=O)c1ccc(Cl)cc1`, the concentration at half-maximal activity (AC50) is 12.6 µM (active) and 10 µM (active).

In the case of `COc1cccc([C@@H]2Oc3ccc(OC)cc3C(=O)[C@H]2O)c1`, the activity, negative = inhibition is 2.62% [at 11.4 µM]. As to `CC(C)(C[C@@]1(C)NC(=O)NC1=O)OCc1ccccc1`, the activity, negative = inhibition is -12.1% [at 2.29 µM]. In the case of `C[C@@H]1NCC[C@H](CC(=O)O)[C@H]1CC(=O)O`, the activity, negative = inhibition is -6.87% [at 11.4 µM].

Turning to `CC(=O)N(C)c1nnc(-c2cnccn2)s1`, the AC50 is 6.31 µM (active). Still for that read-out and setting: the same measure for `CC(C)NC(=O)N1CCC2(CC1)CCN(C(=O)c1cccn1C)CC2`: “inactive”. Regarding `Cc1cnc(CNc2cc(-c3ccc(C(=O)N(C)C)cc3)ncn2)cn1`, the AC50 entry is “inactive”.

For the compound `Cc1c(C(=O)O)nc(/C=C\C(=O)O)[nH]c1=O`, the activity, negative = inhibition was -6.61% [at 11.4 µM]. Consider `FC(F)(F)c1ccc(N2CCN(c3cc(-c4ccccc4)nc4ncnn34)CC2)nc1`, for which the AC50 is 10 µM (active).

On to `COc1ccc(C(=O)NCc2cn3ccccc3n2)cc1`, for which the AC50 was 10 µM (active). On to `NC(=O)C1(NC(=O)[C@@H]2CC3(CC(c4cccc(NC(=O)c5cc([N+](=O)[O-])cc([N+](=O)[O-])c5)c4)=NO3)CN2C(=O)c2ccccc2)CC1` (stereo partly drawn), for which the AC50 result was “inactive”. Consider `COC(=O)c1ccc(NC(=O)Cn2nc(-c3ccncc3)nc2SCC(=O)Nc2nccs2)cc1`, for which the AC50 was 11.2 µM (active). Same read-out and setting: the result for `CNc1nc(-c2ccccc2CN(C)C)nc2ccccc12` reads 3.16 µM (active); that for `CN(C)c1ncc2nc(-c3cc(F)cc(F)c3)c(=O)n(Cc3ccc(F)cc3)c2n1`, “inactive”. Consider `O=[N+]([O-])c1ccc(S(=O)(=O)Cc2ccccc2)c2nonc12`, for which the activity, negative = inhibition was -5.25% [at 2.29 µM]. As to `CCCC[C@@H]1C[C@H]1C(NC(=O)Cc1ccccc1)c1ccc(-c2ccccc2)cc1` (stereo partly drawn), the AC50 entry is “inactive”. The same measure, in the same setting: the same measure for `COc1ccc(-n2c(C)n[nH]c2=O)cc1OC`: “inactive”; for `CC(C(=O)Nc1ccccc1Sc1ccccc1)N(c1ccccc1)S(C)(=O)=O` (stereo not drawn): “inactive”. For the compound `CN(C)Cc1ccccc1-c1cc(NCc2cccs2)ncn1`, the AC50 is 25.1 µM (active). For `CC1CC(=O)c2cnc(N)nc2C1` (stereo not drawn), the AC50 result was “inactive”.

Consider `N#Cc1cccc(-c2cc(NCc3cccnc3)ncn2)c1`, for which the AC50 was 0.0398 µM (active). Consider `C=CCOc1cccc(/C=N/NC(=O)C(=O)NCc2ccco2)c1`, for which the AC50 result was “inactive”.

For `O=C(O)c1ccc(C(=O)O)c(C(=O)O)c1.[NH-][C@@H]1CCCC[C@@H]1[NH-].[Pt]`, the activity, negative = inhibition was -19% [at 11.4 µM]. As to `Cc1ccc(C(=O)Nc2ccccc2Oc2ccccc2)cc1[N+](=O)[O-]`, the AC50 is 12.6 µM (active).

In the case of `Cc1nc2cncnc2n(C2CC2)c1=O`, the AC50 is 15.8 µM (active). On to `O=C(O)c1cc(C(=O)O)nc(C(=O)O)c1`, for which the activity, negative = inhibition was -9.81% [at 11.4 µM]. On to `CCn1c(SCC(=O)OC)nnc1C1CCCCC1`, for which the AC50 result is “inactive”. The same measure, in the same setting: the result for `O=C(NCc1ccccc1)C(c1cccs1)N(Cc1cccs1)C(=O)c1cnccn1` (stereo not drawn) reads “inactive”; that for `Cc1cccc(CNc2ncnc3ccc(-c4c(C)noc4C)cc23)c1`, 5.01 µM (active). The same measure, in the same setting: the same measure for `COc1cccc(-c2nccc(-n3ccnc3)n2)c1`: 0.0316 µM (active); for `Cc1cccc(OCCCCCn2ccnc2)c1`: 0.282 µM (active); for `Cc1cccc(CNc2cc(-c3ccccc3CN(C)C)ncn2)c1`: 25.1 µM (active). On the same count and under the same terms, the result for `CC1CCN(CCCCOc2ccccc2[N+](=O)[O-])CC1` reads “inactive”; that for `COCCNC(=O)c1cn(Cc2c(F)cccc2Cl)nn1`, “inactive”; that for `O=C(CSc1ccc(Cl)cc1)Nc1ccc(N2CCN(C(=O)c3ccc(Cl)cc3)CC2)cc1`, “inactive”.

`Cc1ccc(CC(=O)N2CCN(c3cccc(C(F)(F)F)c3)CC2)cc1`: the AC50 is 31.6 µM (active). The same measure, in the same setting: the result for `c1ccc(-c2nnc(SCCC3OCCCO3)o2)cc1` reads 1.78 µM (active); that for `CN1CCC(N(C)C(=O)CCc2nc3ccccc3c(=O)[nH]2)CC1`, “inactive”.

Regarding `COc1ccccc1CN1CCCC2(CCN(C(=O)c3c(C)noc3C)CC2)C1`, the AC50 result is “inactive”. As to `COc1cc(S(C)=O)ccc1-c1nc2ncccc2[nH]1` (stereo not drawn), the AC50 was 0.251 µM (active). For the compound `Cc1ccc(C(=O)NNC(=O)C2CCCN(c3ncccn3)C2)cc1` (stereo not drawn), the AC50 result is “inactive”. As to `Cc1ccc2[nH]c3nc(CCCn4ccnc4-c4ccccc4)nnc3c2c1`, the activity, negative = inhibition was -11.9% [at 11.4 µM]. Take `O=C1OCCC=C1[C@@H](O)CCc1ccccc1`: the activity, negative = inhibition was -0.0227% [at 11.4 µM]. In the case of `Fc1ccc(CSc2ncnc3sc4c(c23)CCCC4)cc1`, the AC50 is 4.47 µM (active). Still for that read-out and setting: the result for `COCCOC(=O)C1=C(C)NC(=O)N(C(C)=O)C1c1ccc(Cl)cc1` (stereo not drawn) reads “inactive”; that for `O=C(NNC(=O)C1CCN(S(=O)(=O)c2ccc(Cl)cc2)CC1)c1ccc(Cl)cc1`, “inactive”; that for `COc1ccccc1CNc1ncnc2ccc(-c3cccc(C#N)c3)cc12`, 0.251 µM (active). Same read-out and setting: the result for `CCc1ccc(C(=O)CN(C#N)c2nc(C)cc(C)n2)cc1` reads 15.8 µM (active).

Regarding `CC(=O)O[C@]1(C(C)=O)CC[C@@H]2[C@@H]3C=C(Cl)C4=CC(=O)[C@H]5C[C@@H]5[C@]4(C)[C@H]3CC[C@]21C`, the AC50 result is “inactive”. `COc1ccc(C(=O)NC(=S)NCc2ccccc2)cc1`: the AC50 was 3.16 µM (active). Turning to `O=c1cnc2cnc(Oc3cccc(Cl)c3)nc2n1C[C@H]1CCCO1`, the AC50 was 5.01 µM (active). Take `C=C[C@H](N)CCC(=O)O`: the AC50 entry is “inactive”. `O=C(CN1CCCCC1)Nc1nnc(-c2ccc([N+](=O)[O-])cc2)s1`: the AC50 result was “inactive”.

As for `CN1CCN(C(=O)c2ccc3c(=O)n4c(nc3c2)CCCCC4)CC1`, the AC50 entry was “inactive”. Regarding `COC(=O)C/C=C\[C@@H](C)[C@@H](/C=N\O[C@@H](C)c1cn([C@H](CO)Cc2ccccc2)nn1)OC`, the activity, negative = inhibition is -11.5% [at 11.4 µM] and 12.6% [at 11.4 µM].

Turning to `O=C(CN1C(=O)c2ccccc2C1=O)NC1(C(=O)O)CCCC1`, the activity, negative = inhibition was -2.12% [at 2.29 µM]. Consider `O=C(COc1ccc(Cl)cc1)N1CCN(Cc2ccc3c(c2)OCO3)CC1`, for which the AC50 is 5.01 µM (active). In the case of `CCCCCCCCCCn1c2c(c(=N)c3c1CCC3)CCC2`, the AC50 was 14.1 µM (active). On the same count and under the same terms, the result for `NC(N)=NC[C@@H]1COC2(CCCCC2)O1` reads “inactive”; that for `CCCn1nc(NC(=O)CC(C)C)c2cc3ccccc3nc21`, 1.58 µM (active). In the case of `COc1ccc(C(=O)N2CCC3(CCCN(C(=O)Nc4cccc(F)c4)C3)CC2)cc1`, the AC50 was 20 µM (active). Take `CN(C)c1ccc(-c2nc(NCc3cccnc3)c3ccccc3n2)cc1`: the AC50 is 1.58 µM (active).

Consider `O=C(CCn1c(=S)[nH]c2ccccc2c1=O)NCCCN1CCOCC1`, for which the AC50 entry was “inactive”. On the same count and under the same terms, the result for `COc1ccc(-c2csc(NC(=O)Cn3nc(C)cc3C)n2)cc1` reads 3.16 µM (active); that for `CC1CCN(c2cc(N3CCC(C)CC3)c([N+](=O)[O-])cc2/C=C(\C#N)c2nn(-c3ccccc3)c(N)c2C#N)CC1`, “inactive”.

As usually defined, the AC50 is the concentration at which the activity in the assay is half-maximal.
